We go through 14 compounds from PubChem BioAssay (NCI).

The panel holds about 83,000 compounds, 20% with a hit somewhere; the sample as a whole holds those more often.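 Cell lines were cultured in 96-well plates, exposed to a single compound concentration, and assessed for percent growth 48 hours later.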 A number with no mark means an inactive call. Active and inactive are the calls of the source. How the source made its calls: active means growth percent below 10; inactive means the rest.

The test system of this assay is NCI-H322M lung. Put plainly: NCI-60 one-dose screen, 48 h (100 = growth as untreated, 0 = no growth, -100 = all killed). The following applies: 10 µM unless noted.
Take `O=C1/C(=C/c2ccccc2)SC(=Nc2ccccc2)N1Nc1ccccc1`: the growth is 26.9%. With `COc1cnc2c(c1)C(=O)c1c-2n(CCCNC(C)C)c(=O)c2cc(Cl)ccc12` the figure was -35.7% (active); with `CCSCC1CC(O)(c2ccccc2)C(c2ccccc2)C(c2ccc(F)cc2)O1` (centres undefined), 3.59% (active); with `CN1C(=O)C(C2=NNC(c3ccccc3C(=O)O)C2)C(=O)N(C)C1=O` (centres undefined), 87.8%.

Take `NC(N)=NC1CCCCC1`: the growth is 102%. For `COc1ccc(C(=O)OC2C(OC3C(O)COC(O[C@H]4C[C@H]5[C@@H]6CC=C7C[C@@H](O)CC[C@]7(C)[C@H]6CC[C@]5(C)[C@H]4[C@H](C)C(=O)CCC(C)C)C3OC(C)=O)OCC(O)C2O)cc1` (some centres undefined), the growth was 36.9%. On to `CC(C)(C)c1ccc(OC(=O)Nc2ccccc2)cc1`, for which the growth is 94.4%. For `CN1C2CCC1/C(=C\c1ccc(F)cc1)C(=O)/C2=C/c1ccc(F)cc1`, the growth is 50.3%. For the compound `CCCCOC(=O)c1cc(O)c(O)c(O)c1`, the growth was 86.5%. With `CCOC(=O)C1OC2(CCCC2)OC1C(=O)OCC` (centres undefined), the growth is 94.3%. `O=C(Nc1cccc(-n2ccc3c(NC(=O)c4ccccc4)nccc32)c1)c1ccc(N2CCOCC2)c(C(F)(F)F)c1`: the growth is 27%. Take `CCN(CC)CCCC(C)Nc1c(-c2ccccc2)cnc2cc(Cl)ccc12` (centres undefined): the growth is 97.4%. Consider `O=C1C=CN2C(=O)CC=CC2[C@@H]1O` (some centres undefined), for which the growth is 116%. With `CC(=O)O[C@@H]1CC2C(C)(C)CCCC2(C)C2=C1C(=O)C(C(C)C)=CC2=O` (some centres undefined) the figure was -19.1% (active).
